Data from the supplement of paper PMC12282887.
± gives the standard deviation of the averaged measurements.

Legend:
Experiment in all cases: promoter activity interaction Z-score (Lux/OD deviation from empty-vector control); higher = stronger promoter induction by the compound
[1] = test system: E. coli BW25113 acrABp lux reporter
Method in brief: (§1)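 Every compound was given at four 1:2 dilutions, in biological duplicates, to E. coli BW25113 carrying low-copy luxCDABE promoter reporters in wild-type or single-gene deletion backgrounds. Growth in 40 µl LB Lennox in 384-well plates at 37°C was followed by OD600 and luminescence readings every 30 min for 12 h, integrated over 0–8 h for wild type and 1–9 h for deletion strains, with wells below 10% of the median growth value excluded. Scores are Z-transformed residuals of growth-normalised luminescence fitted against a control.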

[2] = test system: E. coli BW25113 micFp lux reporter
Method in brief: as §1

[3] = test system: E. coli BW25113 ompFp lux reporter
Method in brief: as §1

[4] = test system: E. coli BW25113 robp lux reporter
Method in brief: as §1

[5] = test system: E. coli BW25113 soxSp lux reporter
Method in brief: as §1

[6] = test system: E. coli BW25113 tolCp lux reporter
Method in brief: as §1

[7] = 1.3 µg/ml, genetic background: wild type
[8] = 1.3 µg/ml, genetic background: ΔmarA
[9] = 1.3 µg/ml, genetic background: Δrob
[10] = 1.3 µg/ml, genetic background: ΔsoxS
[11] = 2.5 µg/ml, genetic background: wild type
[12] = 2.5 µg/ml, genetic background: ΔmarA
[13] = 2.5 µg/ml, genetic background: Δrob
[14] = 2.5 µg/ml, genetic background: ΔsoxS
[15] = 5 µg/ml, genetic background: wild type
[16] = 5 µg/ml, genetic background: ΔmarA
[17] = 5 µg/ml, genetic background: Δrob
[18] = 5 µg/ml, genetic background: ΔsoxS
[19] = 10 µg/ml, genetic background: wild type
[20] = 10 µg/ml, genetic background: ΔmarA
[21] = 10 µg/ml, genetic background: Δrob
[22] = 10 µg/ml, genetic background: ΔsoxS

C/C=C/C/C=C/CCC(=O)[C@H]1O[C@H]1C(N)=O [Cerulenin]
promoter activity interaction Z-score [1, 7]: -0.125 ± 0.083 | promoter activity interaction Z-score [1, 8]: 0.156 ± 2.5 | promoter activity interaction Z-score [1, 9]: -0.449 ± 0.14 | promoter activity interaction Z-score [1, 10]: -0.289 ± 0.15 | promoter activity interaction Z-score [1, 11]: -0.467 ± 0.3 | promoter activity interaction Z-score [1, 12]: -0.0359 ± 0.66 | promoter activity interaction Z-score [1, 13]: -0.976 ± 0.19 | promoter activity interaction Z-score [1, 14]: -0.932 ± 0.045 | promoter activity interaction Z-score [1, 15]: -0.444 ± 0.41 | promoter activity interaction Z-score [1, 16]: -0.831 ± 1.3 | promoter activity interaction Z-score [1, 17]: -0.767 ± 0.071 | promoter activity interaction Z-score [1, 18]: -1.14 ± 0.31 | promoter activity interaction Z-score [1, 19]: -0.873 ± 0.42 | promoter activity interaction Z-score [1, 20]: -0.628 ± 0.16 | promoter activity interaction Z-score [1, 21]: -1.08 ± 0.23 | promoter activity interaction Z-score [1, 22]: -1.52 ± 0.22 | promoter activity interaction Z-score [2, 7]: -0.474 ± 0.33 | promoter activity interaction Z-score [2, 8]: -0.0522 ± 0.1 | promoter activity interaction Z-score [2, 9]: -0.112 ± 0.0041 | promoter activity interaction Z-score [2, 10]: -0.269 ± 0.047 | promoter activity interaction Z-score [2, 11]: -0.545 ± 0.087 | promoter activity interaction Z-score [2, 12]: 0.0153 ± 0.15 | promoter activity interaction Z-score [2, 13]: -0.217 ± 0.13 | promoter activity interaction Z-score [2, 14]: -0.157 ± 0.23 | promoter activity interaction Z-score [2, 15]: -0.73 ± 0.2 | promoter activity interaction Z-score [2, 16]: -0.0985 ± 0.11 | promoter activity interaction Z-score [2, 17]: -0.316 ± 0.094 | promoter activity interaction Z-score [2, 18]: -0.417 ± 0.0084 | promoter activity interaction Z-score [2, 19]: -0.803 ± 0.19 | promoter activity interaction Z-score [2, 20]: -0.112 ± 0.028 | promoter activity interaction Z-score [2, 21]: -0.428 ± 0.056 | promoter activity interaction Z-score [2, 22]: -0.177 ± 0.14 | promoter activity interaction Z-score [3, 7]: 0.448 ± 0.98 | promoter activity interaction Z-score [3, 8]: -0.174 ± 0.032 | promoter activity interaction Z-score [3, 9]: 0.809 ± 0.68 | promoter activity interaction Z-score [3, 10]: 0.456 ± 0.65 | promoter activity interaction Z-score [3, 11]: 0.281 ± 0.58 | promoter activity interaction Z-score [3, 12]: 0.575 ± 1.4 | promoter activity interaction Z-score [3, 13]: 0.286 ± 1.6 | promoter activity interaction Z-score [3, 14]: 0.108 ± 0.82 | promoter activity interaction Z-score [3, 15]: 0.0997 ± 0.61 | promoter activity interaction Z-score [3, 16]: -0.516 ± 0.26 | promoter activity interaction Z-score [3, 17]: -0.143 ± 0.79 | promoter activity interaction Z-score [3, 18]: -0.26 ± 1 | promoter activity interaction Z-score [3, 19]: -0.484 ± 0.16 | promoter activity interaction Z-score [3, 20]: -0.179 ± 1.2 | promoter activity interaction Z-score [3, 21]: -0.74 ± 0.62 | promoter activity interaction Z-score [3, 22]: -0.034 ± 1 | promoter activity interaction Z-score [4, 7]: -0.713 ± 0.68 | promoter activity interaction Z-score [4, 8]: -0.524 ± 0.17 | promoter activity interaction Z-score [4, 9]: -0.0923 ± 0.31 | promoter activity interaction Z-score [4, 10]: -0.398 ± 0.41 | promoter activity interaction Z-score [4, 11]: -0.365 ± 0.25 | promoter activity interaction Z-score [4, 12]: 1.47 ± 0.041 | promoter activity interaction Z-score [4, 13]: -0.839 ± 0.52 | promoter activity interaction Z-score [4, 14]: -0.254 ± 0.55 | promoter activity interaction Z-score [4, 15]: -0.743 ± 0.19 | promoter activity interaction Z-score [4, 16]: -0.973 ± 0.24 | promoter activity interaction Z-score [4, 17]: -0.585 ± 0.0081 | promoter activity interaction Z-score [4, 18]: -1.25 ± 0.42 | promoter activity interaction Z-score [4, 19]: -0.802 ± 0.13 | promoter activity interaction Z-score [4, 20]: -0.285 ± 0.72 | promoter activity interaction Z-score [4, 21]: -0.242 ± 0.94 | promoter activity interaction Z-score [4, 22]: -1.2 ± 0.47 | promoter activity interaction Z-score [5, 7]: 0.113 ± 0.13 | promoter activity interaction Z-score [5, 8]: 0.192 ± 0.091 | promoter activity interaction Z-score [5, 9]: 0.247 ± 0.027 | promoter activity interaction Z-score [5, 10]: 0.367 ± 0.43 | promoter activity interaction Z-score [5, 11]: 0.186 ± 0.013 | promoter activity interaction Z-score [5, 12]: 0.183 ± 0.076 | promoter activity interaction Z-score [5, 13]: 0.113 ± 0.03 | promoter activity interaction Z-score [5, 14]: 0.157 ± 0.38 | promoter activity interaction Z-score [5, 15]: 0.112 ± 0.028 | promoter activity interaction Z-score [5, 16]: 0.138 ± 0.17 | promoter activity interaction Z-score [5, 17]: 0.18 ± 0.047 | promoter activity interaction Z-score [5, 18]: 0.17 ± 0.56 | promoter activity interaction Z-score [5, 19]: -0.107 ± 0.23 | promoter activity interaction Z-score [5, 20]: -0.0897 ± 0.034 | promoter activity interaction Z-score [5, 21]: -0.133 ± 0.19 | promoter activity interaction Z-score [5, 22]: 0.572 ± 1.2 | promoter activity interaction Z-score [6, 7]: -1.14 ± 0.49 | promoter activity interaction Z-score [6, 8]: -0.979 ± 0.76 | promoter activity interaction Z-score [6, 9]: -0.746 ± 0.32 | promoter activity interaction Z-score [6, 10]: -0.768 ± 0.23 | promoter activity interaction Z-score [6, 11]: -0.464 ± 0.17 | promoter activity interaction Z-score [6, 12]: -0.204 ± 1.3 | promoter activity interaction Z-score [6, 13]: -1.38 ± 0.2 | promoter activity interaction Z-score [6, 14]: -0.639 ± 0.61 | promoter activity interaction Z-score [6, 15]: -0.559 ± 0.033 | promoter activity interaction Z-score [6, 16]: -0.9 ± 0.62 | promoter activity interaction Z-score [6, 17]: -1.25 ± 0.71 | promoter activity interaction Z-score [6, 18]: -1.5 ± 0.1 | promoter activity interaction Z-score [6, 19]: -0.737 ± 0.051 | promoter activity interaction Z-score [6, 20]: -1.7 ± 0.36 | promoter activity interaction Z-score [6, 21]: -0.996 ± 0.2 | promoter activity interaction Z-score [6, 22]: -0.404 ± 0.65
